# Screens: PubChem, National Center for Advancing Translational Sciences (NCATS)
# Hits are enriched below; roughly 21% of the tested compounds scored in any of these assays.
# Shiga inhibitor = inhibitors of Shiga toxin in Vero cells | AID 2315 | Vero cells, Shiga toxin protein synthesis inhibition reporter | 9.2% of 290,000 active | inhibition, % at 38.7 µM; in the data active = inhibition mostly above about 28%, no sharp cut-off; inactive = mostly below about 43%
# Pf growth 48h = inhibits P. falciparum growth in the first generation, 48 h; P. falciparum luciferase growth in erythrocytes, 48 h; 5.9% of 310,000 active; AID 504832; Potency, µM (titrated, usually from 28.7 µM), usual class: inhibitors
#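 Cell-based growth assay: transgenic P. falciparum expressing firefly luciferase, cultured in red cells within RPMI 1640 containing 0.5% w/v Albumax, 24 mM bicarbonate and gentamycin. A drop in luciferase activity indicates inhibition.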
# NS1 inh = blocks influenza NS1 protein function; Potency, µM (top dose mostly 46.1 µM); 0.4% of 270,000 active; AID 2326; calls by dose curve; also: actives are rising curves; nearly all actives have a fitted effect of over 50% in size
#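 Growth recovery, yeast-based: influenza A NS1 expressed in S. cerevisiae causes slow growth, and suppressors are detected by OD600. The parent strain without NS1 is used as positive control.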
# CHX counter = counter-screen for Shiga toxin inhibitors: cycloheximide protein synthesis inhibition; max response, %; cell reporter, cycloheximide protein synthesis inhibition counterscreen; 12% of 300,000 active; in the data active = max response mostly above about 13%, no sharp cut-off; inactive = mostly below about 14%; also: read at 38.3 µM for the half of the compounds with a filed dose
# Pf growth 96h = P. falciparum growth inhibition at 96 hour, primary screen for plastid delayed-death inhibitors; Potency, µM (titrated, usually from 28.7 µM), most hits filed as inhibitors; P. falciparum luciferase reporter growth, 96 h; 6.9% of 320,000 active
#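 Plates of compound plus infected erythrocytes (2% hematocrit, 0.05% parasitemia final) incubate 96 hours, 37 C, 5% CO2. Detection reagent added; reduced luminescence from the parasites' luciferase reporter flags inhibition.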
# Giardia FBPA inh = Giardia lamblia aldolase inhibition; A8B2U2; purified Giardia FBPA; Potency, µM (doses to about 59.6 µM), most hits filed as inhibitors; 0.71% of 290,000 active; also: nearly all actives have a fitted effect of over 55% in size
# Target sequence (A8B2U2 whole entry, looked up): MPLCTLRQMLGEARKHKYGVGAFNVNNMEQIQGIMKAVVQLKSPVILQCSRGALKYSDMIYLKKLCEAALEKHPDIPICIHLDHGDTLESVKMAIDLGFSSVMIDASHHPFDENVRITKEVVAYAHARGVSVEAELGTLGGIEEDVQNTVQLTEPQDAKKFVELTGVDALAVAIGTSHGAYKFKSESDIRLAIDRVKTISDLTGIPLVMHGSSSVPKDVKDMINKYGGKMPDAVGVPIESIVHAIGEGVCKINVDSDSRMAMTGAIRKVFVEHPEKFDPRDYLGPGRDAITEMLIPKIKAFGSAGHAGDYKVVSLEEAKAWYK
#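 40 nM FBPA preincubated 10 min at RT with compound (up to 57.5 uM final), then substrate plus GAPDH/TPI/NAD/arsenate coupling and diaphorase/resazurin added. Fluorescence read after 20 min at RT, 525/598 nm.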
# A number is an active result; i = inactive; ? = inconclusive; nt = no result given; [ ] = another dose, or the depositor's remark. Unless noted, calls follow the shape of the dose curve; as a rule, active = well fitted curve in the direction sought with a large enough effect; inconclusive = small, poorly fitted or top-dose-only effect, or another doubt; inactive = no such curve, though single readings can be large; an effect the other way counts as inactive or inconclusive.
SMILES,Shiga inhibitor,Pf growth 48h,NS1 inh,CHX counter,Pf growth 96h,Giardia FBPA inh
CC(C)(C)C(=O)Nc1nnc(COc2ccc(Cl)cc2)s1,38,i,i,25,i,i
COc1cc(S(=O)(=O)N2CCC(c3nc4ccccc4s3)CC2)ccc1S(=O)(=O)NC1CCCC1,i,?,i,i,9.3µM,i
O=C(NNC(=S)Nc1ccccc1C(F)(F)F)c1cccnc1,i,i,i,10,i[5.75 µM],i
O=C(COC(=O)c1cn(-c2ccccc2)nc1-c1ccccc1)c1cccc([N+](=O)[O-])c1,i,i,i,i,i,i
Cc1ccc(N/N=C/c2c(O)n(-c3ccccc3)c(=O)[nH]c2=O)cc1,i,i,nt,22,i,i
COc1ccc(N2C(=O)[C@@H]3[C@H](C2=O)[C@H]2c4ccccc4C=CN2[C@@H]3C(=O)Nc2ccccc2)cc1,i,nt,i,i,9.28µM,?
CN(/N=C/c1cc(Br)cc(Br)c1O)c1cccc(C(F)(F)F)n1,i,4.15µM,i,i,?,i
COc1ccc(C(=O)Nn2c(SCC(=O)NC3CCCC3)nc3ccccc3c2=O)cc1,i,i,i,69,i,i
Cc1ccc(-c2nnc(SCC(=O)Nc3ccccc3F)o2)cc1,i,nt,i,16.3,?,i
CC(C)CCNC(=O)c1cn(C)c2ccc(S(=O)(=O)N3CCCC3)cc2c1=O,i,i,i,i,?,nt
CC12C=C(/C=C/CCc3ccco3)C(C)(C1)[C@H](CCc1ccco1)CC2=O (some centres not stated),nt,nt,nt,nt,nt,i
COc1cc(/C=N/NC(N)=O)ccc1OC(=O)c1cccs1,i,i,i,i,i,i
O=C(Nc1ccnn1C1CCN(C(=O)c2ccc(F)c(Cl)c2)CC1)C1CC1,i,i,i,i,?,nt
C(#Cc1ccccc1)CN1CCOCC1,96,i,nt,31,i,i
O=C(NCC(c1cccs1)N1CCOCC1)c1cc([N+](=O)[O-])cc([N+](=O)[O-])c1 (configuration not stated),i,i,i,18,i,i
COc1ccc(C2CCCN2C(=S)Nc2cccc(C)c2C)cc1OC (configuration not stated),i,12µM,nt,i,?,i
CCN1CCN(c2ccc(S(=O)(=O)N3CCOCC3)cc2NC(=O)CCC(C)C)CC1,nt,?,nt,nt,i,nt
CC1CCC(NC(=O)CCS(=O)(=O)c2ccc3c(c2)NC(=O)C(C)S3)CC1 (configuration not stated),i,i,i,i,i,i
Cc1ccc(OCc2cc(C(=O)N3CCCC3)no2)cn1,74,i,i,44,i,nt
CCOC(=O)C(NCc1ccco1)(NC(=O)c1ccccc1)C(F)(F)F (configuration not stated),i,nt,i,i,i,i
Cc1cc(=O)oc2cc(OCC(=O)N3CCC(O)CC3)c(Cl)cc12,i,i,i,i,?,nt
Cc1ccc(NC(=O)Cn2nc(C(=O)O)c3ccccc3c2=O)c([N+](=O)[O-])c1,i,i,i,i,i,i
Cc1cc2c(Nc3ccc(O)cc3)ncnc2s1,i,i,i,i,?,?
Cc1ccc(N/N=C(/Sc2nnnn2-c2ccccc2)C(=O)c2ccccc2)cc1,i,i,?,i,i,i
O=S(=O)(c1ccc(Br)cc1)N1CCCc2ccccc21,i,i,i,11.6,?,i
SMILES,Shiga inhibitor,Pf growth 48h,NS1 inh,CHX counter,Pf growth 96h,Giardia FBPA inh
CCc1nnc(NS(=O)(=O)c2ccc(NC(=O)/C=C/c3ccc(OC)cc3OC)cc2)s1,i,i,?,i,?,i
O=C(Cc1cccs1)N/N=C/c1ccco1,i,i,i,i,i,i
Cc1ccc(-c2c[n+](CC(=O)Nc3ccccc3C)c3n2CCC3)cc1,i,?,i,i,6.6µM,i
Cc1ccc(NCc2ccccc2OCc2ccccc2F)cc1,26.8,nt,i,17.6,?,i
CCc1ccccc1N(C(=O)c1ccco1)C(C(=O)NC1CCCC1)c1cccnc1 (configuration not stated),i,?,i,i,i,i
C#CCOCCOCCOCCNc1nc(N2CCN(C(=O)CCCCCCCCCCNC(=O)[C@H](CCCCN)n3cc(C)nn3)CC2)nc(N2CCN(C(=O)CCCCCCCCCCNC(=O)[C@@H]([C@H](C)O)n3cc(C)nn3)CC2)n1,nt,2.08µM,nt,nt,1.17µM,nt
Nn1c(SCc2ccc(F)cc2)nnc1-c1cccnc1,i,i,i,i,i,i
COc1ccc(OC)c(-c2cnc(OC(C)(C)C)nc2OC(C)(C)C)c1,i,11.7µM,i,i,10.4µM,i
CSc1ncc(-c2ccccc2)cn1,i,i,nt,47,i,i
O=C1CCCC=C1[C@@H](O)COCc1ccccc1,nt,nt,nt,nt,nt,i[12.9 µM]
CCc1cccc(C)c1NC(=O)C1CCCO1 (configuration not stated),i,i,i,i,i,i
CCOC(=O)CC(=O)c1sc2c(c1N)c(=O)[nH]c(=O)n2-c1ccc(OC)cc1,i,?,i,i,5.2µM,i
O=C(COC(=O)c1ccccc1C(=O)c1ccccc1)Nc1cccc([N+](=O)[O-])c1,30,i,?,19,i,i
CC(C)c1ccc(CN(C(=O)c2cccs2)C2CCS(=O)(=O)C2)cc1 (configuration not stated),i,?,i,i,?,i
O=C(Nc1sc2c(c1C(=O)O)CCC2)c1cccc(Cl)c1,70,i,i,44,i,i
CC(OC(=O)c1ccc(CN2CCCC2=O)cc1)C(=O)Nc1ccc(Cl)cc1 (configuration not stated),nt,i,nt,nt,i,nt
Cc1ccc(C(=O)NCCc2csc(-c3cccnc3)n2)cc1,67,?,i,20,?,i
O=C(O)c1cccc(NC2=Nc3cccc4cccc2c34)c1,37.9,i,i,6.7,i,i
CN(Cc1nc2ccccc2[nH]1)Cc1nc(CC2CC2)no1,i,i,i,16,i,i
COc1ccc(NC(=O)CS(=O)c2cccc(Cl)c2)cc1 (configuration not stated),i,i,i,i,?,nt
Cn1c(=O)c(C(=O)CN2CC(=O)Nc3ccccc32)c(N)n(Cc2ccccc2)c1=O,i,i,nt,i,5.22µM,i
Cc1ccc(-c2csc(NC(=O)CSc3nc(C)cs3)n2)cc1,110.6,i,i,41.8,i,i
CNC1C(O)C(O[C@H]2C(O)[C@@H](OC3OC(CN)=CCC3N)[C@H](N)C[C@@H]2N)OC[C@]1(C)O (some centres not stated),nt,nt,nt,nt,nt,i
C=CCn1c(SCC(=O)c2c(N)n(C)c(=O)n(C)c2=O)nnc1-c1ccccc1F,i,i,i,i,?,i
COc1cc(/C=N/NC(=O)c2cc(-c3ccccc3)nc3ccccc23)ccc1O,45.2,i,i,23.5,i,i
NCCSCc1ccccc1Cl,nt,nt,i,nt,nt,nt
COc1ccc(CCNC(=O)Cn2c(=O)[nH]c3ccsc3c2=O)cc1OC,i,12µM,nt,i,i,i
Cc1ccc(NC(=O)CSc2nc3ccccc3c(=O)n2CC2CCCO2)cc1 (configuration not stated),i,i,i,i,?,nt
